Bioassay records from PubChem.
An excerpt weighted towards active compounds, which were near 1.4% of everything screened.
VLA-4 allo ag: allosterically activates the human VLA-4 integrin | 24,000 tested, under 10 active | activation, % at 10 µM (by protocol) | Jurkat cells, LDV-FITC binding, flow cytometry;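 active means fluorescent ligand binding to cells raised by more than 40% of the manganese-induced maximum; inconclusive means compound's own fluorescence above 85% of the ligand control signal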;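 further: 0% = ligand binding without compound and 100% = manganese-stimulated maximal binding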
Target sequence (P13612 whole entry, looked up): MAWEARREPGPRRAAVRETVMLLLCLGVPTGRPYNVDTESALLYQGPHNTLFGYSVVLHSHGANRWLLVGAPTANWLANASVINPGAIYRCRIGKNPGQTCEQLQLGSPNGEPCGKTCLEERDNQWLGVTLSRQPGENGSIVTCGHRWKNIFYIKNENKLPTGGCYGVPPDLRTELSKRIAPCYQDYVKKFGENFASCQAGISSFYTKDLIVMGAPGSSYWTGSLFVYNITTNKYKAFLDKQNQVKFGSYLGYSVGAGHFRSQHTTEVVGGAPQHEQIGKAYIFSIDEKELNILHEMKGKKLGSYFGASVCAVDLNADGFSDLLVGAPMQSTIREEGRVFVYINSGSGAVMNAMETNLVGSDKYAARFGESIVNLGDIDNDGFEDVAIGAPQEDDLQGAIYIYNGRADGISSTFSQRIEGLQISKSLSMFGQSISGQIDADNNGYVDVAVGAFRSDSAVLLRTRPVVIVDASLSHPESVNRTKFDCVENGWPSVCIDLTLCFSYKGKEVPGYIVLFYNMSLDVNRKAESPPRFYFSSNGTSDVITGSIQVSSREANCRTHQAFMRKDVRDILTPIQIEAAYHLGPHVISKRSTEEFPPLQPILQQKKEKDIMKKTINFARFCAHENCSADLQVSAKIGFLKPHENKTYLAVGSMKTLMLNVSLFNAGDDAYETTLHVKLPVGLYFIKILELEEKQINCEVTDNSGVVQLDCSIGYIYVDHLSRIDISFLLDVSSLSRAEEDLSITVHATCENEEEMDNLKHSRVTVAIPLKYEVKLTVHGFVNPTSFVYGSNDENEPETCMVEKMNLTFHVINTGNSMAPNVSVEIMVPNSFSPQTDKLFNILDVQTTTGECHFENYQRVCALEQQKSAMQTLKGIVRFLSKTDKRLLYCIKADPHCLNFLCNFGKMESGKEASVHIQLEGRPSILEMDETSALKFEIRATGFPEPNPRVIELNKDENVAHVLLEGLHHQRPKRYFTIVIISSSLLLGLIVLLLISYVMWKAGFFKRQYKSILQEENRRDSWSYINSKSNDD
VLA-4 antagonist: inhibitors of LDV-FITC ligand binding to Mn2+-activated human VLA-4 integrin. P13612. Jurkat cells, LDV-FITC binding with Mn2+, flow cytometry; 100% = Mn2+-driven binding gain fully reversed. inhibition, % at 10 µM (by protocol). 24,000 tested, 0.2% active. AID 529;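 active means inhibition above 50%; inconclusive means compound itself fluorescent, judged against control cell fluorescence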;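 further: 0% = Mn2+ stimulated cells lacking compound and 100% = ligand binding without Mn2+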
Jurkat autofluor: autofluorescence counter-screen for VLA-4 integrin assays | Jurkat cells, compound autofluorescence, flow cytometry; hits give high values; 1 = vehicle-only cell background | fluorescence ratio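 (tested at 10 µM compound in the well)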 | 24,000 tested, 0.61% active | AID 576;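 active means fluorescence ratio above 2.44, which is 1 plus 3 SD of all ratios; inconclusive means signal too bright to measure linearly, ratio around 10 or more; inactive means fluorescence ratio below 2.44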;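 further: green fluorescence of cells measured with 488 nm excitation and 530 nm emission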
Proteasome disasm: blocks ATP-dependent breakdown of the yeast 26S proteasome; inhibition of disassembly, % (concentration not given with the values); anti-FLAG beads, GFP-proteasome disassembly, flow cytometry; 24,000 tested, 0.2% active;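 active means inhibition of disassembly above about 33%, limit read from the data; inconclusive means likely self-fluorescent, control bead median signal at least 40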;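 further: plate controls were ATP control with full disassembly for no effect and ATP-gamma-S intact proteasomes for full effect; higher percent means more bead fluorescence retained so stronger block of disassembly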
Prostate diff: activators of LNCaP prostate cell differentiation; side scatter shift, % at 10 µM; AID 795; flow cytometry side scatter, 4 d; 24,000 tested, 0.56% active;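 active means side scatter shift above 30%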;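 further: androgen-responsive LNCaP prostate cancer cells in charcoal-stripped serum medium; percent of cells past a gate set so DMSO wells show 10% shift; higher shift means more granular cells and more differentiation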
* = called active by the depositor; ? = inconclusive; · = no result given.

SMILES | VLA-4 allo ag | VLA-4 antagonist | Jurkat autofluor | Proteasome disasm | Prostate diff
Cc1nccc2[nH]c(=O)c(C(=O)NCCCN(C)C3CCCCC3)cc12 | -6.0 | -82.0 | 1 | 0.0 | 2.0
CCOC(=O)C1=C(C)Nc2nc(SCC(=O)OC)nn2C1c1cc(F)cc(F)c1 (stereo not drawn) | 5.5 | -13.5 | 1.14 | 1.1 | 20.0
C=CCOC(=O)C(C#N)c1nc2ccccc2nc1N1CCN(Cc2ccccc2)CC1 (stereo not drawn) | ? | ? | 2.82* | 4.7 | 5.0
COc1cccc(N2CCN(Cc3nc(N)nc(Nc4ccccc4OC)n3)CC2)c1 | 2.0 | -8.5 | 1.06 | -0.9 | 12.0
CC(=O)N1CCc2cc(C(=O)CN3CCCN(Cc4ccc(F)cc4)C3)ccc21 | -4.0 | -1.0 | 1.1 | -2.5 | 3.0
COC(=O)Cn1c2c(c3cc(C)ccc31)CCCC2 | -10.0 | -29.0 | 1.02 | -1.2 | 9.0
COc1ccc(Nc2nc(N)nc(CN3CCC(Cc4ccccc4)CC3)n2)cc1 | 5.0 | 7.0 | 1 | 0.6 | 49.0*
COC(=O)c1cn(NC(=O)c2ccncc2)c(=O)c2ccccc12 | 0.0 | -1.0 | 1.07 | -0.2 | 3.0
COC(=O)c1ccc(CSc2nc3ccccc3s2)o1 | 3.0 | -4.0 | 1.09 | 1.9 | 7.0
CC(C)COC(=O)C(C#N)c1nc2ccccc2nc1N1CCN(Cc2ccccc2)CC1 (stereo not drawn) | ? | ? | 1.93 | -0.5 | 25.0
COc1cccc2sc(Nc3nnc(-c4ccccc4Cl)o3)nc12 | 7.0 | 73.0* | 1.01 | · | ·
CC1=CC(=C2C(=O)c3ccccc3C2=O)C=C(C)O1 | ? | ? | 1.69 | 34.5 | 11.0
Cc1cc2ncc(C(=O)Nc3ccccc3)c(C)n2n1 | -2.0 | -9.5 | 1.03 | -0.2 | 4.0
COc1cc(NS(=O)(=O)c2ccc(Br)s2)cc(OC)c1 | ? | ? | 4.46* | 5.3 | 3.0
CCCOc1ccc(C(CC(=O)O)NC(=O)C23CC4CC(CC(C4)C2)C3)cc1 (stereo not drawn) | -26.0 | 113.0* | 1.05 | · | ·
COC(=O)c1oc2ccc(Br)cc2c1NC(=O)CN1CCN(C)CC1 | 3.0 | 6.5 | 1.05 | -0.3 | 31.0*
CC1(C)Cc2ccccc2C2CC(O)C(=O)N21 (stereo not drawn) | 17.0 | -62.0 | 0.85 | 0.4 | 10.0
CC(=O)N1C(=O)C(=C2C=C(C)OC(C)=C2)c2ccccc21 | 0.0 | -1.0 | 1.16 | 85.2* | 3.0
COC(=O)c1ccc(/C(O)=C(\C#N)c2nc3ccccc3s2)cc1 | ? | ? | 2.68* | 0.4 | 12.0
CCOC(=O)c1[nH]c2ccc(Br)cc2c1NC(=O)CCN1CCC(C(=O)OCC)CC1 | -7.0 | 0.0 | 0.98 | -6.3 | 8.0
COc1ccccc1-c1nnc(Nc2nc3c(OC)cccc3s2)o1 | 2.5 | 11.5 | 1.06 | 5.2 | 18.0
COc1ccc(OC)c(C2N(c3ccc(Cl)cc3)C(=O)C3CCCN32)c1 (stereo not drawn) | 1.0 | -6.0 | 1.03 | 84.6* | 12.0
Cc1cc(NC(=O)Nc2cc(C)nn2-c2ccccc2)n(-c2ccccc2)n1 | -8.0 | 4.0 | 1.05 | -3.5 | 2.0
Cc1cc(C)n2nc(CC(=O)NC3CCCC(C)C3C)nc2n1 (stereo not drawn) | 6.0 | -9.0 | 0.98 | -0.2 | 6.0
CCOC(=O)CC(C#N)c1cn(C)c2ccccc12 (stereo not drawn) | ? | ? | 2.78* | ? | 7.0
SMILES | VLA-4 allo ag | VLA-4 antagonist | Jurkat autofluor | Proteasome disasm | Prostate diff
COc1nc(NC(C)(C)C)nc(Oc2ccc(=O)n(C)n2)n1 | 0.0 | 1.0 | 1.06 | 0.0 | 7.0
Cc1c(CCC#N)c(N2CCN(C3CCCCC3)CC2)n2c(nc3ccccc32)c1C#N | ? | ? | 8.58* | ? | 16.0
Cc1cccc2cc(C#N)c(SCCN3CCCCC3)nc12 | 5.7 | -5.7 | 1.3 | 10.0 | 40.0*
Cc1cc(NC(=O)c2noc3c2CCc2ccccc2-3)n(-c2ccccc2)n1 | 7.0 | 7.0 | 1.03 | 0.3 | 35.0*
COc1ccc(N2C(=O)C3CCCN3C2c2ccc(Cl)cc2)cc1 (stereo not drawn) | 0.0 | 2.0 | 1.02 | -0.7 | 4.0
CCOC(=O)c1c(C)oc2c1c(C=NCC1CCCO1)c(O)c1ccccc12 (stereo not drawn) | ? | ? | 1.74 | 3.6 | 6.0
CCOC(=O)N1CCC(C(=O)Nc2ccc(OCC)cc2)CC1 | 4.0 | 7.0 | 0.95 | -0.3 | 13.0
c1cncc(-c2nc3ccccc3o2)c1 | ? | ? | 9.82* | 0.9 | 28.0
Cc1ccc2c(c1)c1c(n2CC(O)CNC(CO)(CO)CO)CCCC1 (stereo not drawn) | 5.5 | -23.5 | 0.77 | -2.1 | 30.0*
CCOC(=O)C1CCN(C(=O)Nc2ccc(Cl)cc2Cl)CC1 | 8.0 | -31.5 | 0.98 | -1.6 | 11.0
O=C(C1CC1)N1CCc2cc(S(=O)(=O)NC3CCN(Cc4ccccc4)CC3)ccc21 | -3.0 | 8.0 | 1.13 | 0.8 | 6.0
Cc1ccc(NC(=O)N2CCCN(Cc3ccc(F)cc3)C2)cc1C | 1.0 | -1.0 | 1.07 | -0.9 | 39.0*
COc1ccc2nc(Nc3nc(C)c(C(C)=O)s3)sc2c1 | -12.0 | 63.0* | 1.16 | 2.9 | 7.0
CCOC(=O)c1c(C)oc2c1c(C=NCc1ccccn1)c(O)c1ccccc12 | ? | ? | 2.86* | ? | 5.0
O=C(C1CCCN(S(=O)(=O)c2cccc3nonc23)C1)N1CCC(Cc2ccccc2)CC1 (stereo not drawn) | -8.3 | 11.7 | 1.66 | 12.8 | 11.0
CCOC(=O)C1=C(C)N=c2s/c(=C\c3ccncc3)c(=O)n2C1c1ccc2c(c1)OCO2 (stereo not drawn) | ? | ? | 2.02 | 1.5 | 35.0*
Cc1nnc(NCc2n[nH]c(=O)c3ccccc23)c2ccccc12 | -0.7 | -14.7 | 1.01 | -2.9 | 33.0*
N#Cc1cnc(SCCc2ccccc2)nc1N | ? | ? | 1.7 | 88.2* | 21.0
CCOc1ccc2nc(S(N)(=O)=O)sc2c1 | 2.5 | -14.5 | 1.01 | -0.5 | 5.0
CC(=O)Nc1ccc(S(=O)(=O)NC(CC(=O)NCCC2=CCCCC2)C(C)C)cc1 (stereo not drawn) | 4.0 | 12.0 | 1.05 | 2.3 | 5.0
Cc1cc(N2CCN(C3CCCC3)CC2)n2c(nc3ccccc32)c1C#N | -1.0 | 2.0 | 0.94 | -1.0 | 16.0
CCn1c(N)c(C(=O)NCc2ccco2)sc1=S | 4.0 | 0.0 | 1 | 0.4 | 9.0
CCN(CC)c1ccc2c(c1)CCCN2 | ? | ? | 4.49* | ? | 14.0
Cc1ccc(C(=O)CC(C(=O)O)c2cn(CCC#N)c3ccccc23)cc1 (stereo not drawn) | -2.0 | -16.0 | 1.08 | -1.4 | 2.0
Cn1c(N)c(C(=O)NCc2ccccc2)sc1=S | ? | ? | 4.06* | 35.7 | 3.0
Cc1c(C(=O)O)nn(-c2ccccc2)c(=O)c1C#N | 3.0 | -15.0 | 1.01 | 0.3 | 1.0
O=C(NCC12CC3CC(CC(C3)C1)C2)c1cc2n(n1)C(C(F)(F)F)CC(c1ccco1)N2 (stereo not drawn) | ? | ? | 3.52* | -4.8 | 1.0
CCCCC[C@H](O)/C=C/[C@H]1C=CC(=O)[C@@H]1C/C=C\CCCC(=O)O | 42.0* | -58.5 | 1.22 | -1.1 | 1.0
